# Measurements reported in PubChem BioAssay (EPA / NIEHS).
# Where “and” joins values, the source holds several entries; their conditions need not be identical. Equal values may be shown once. Inconclusive results are not listed. Some compounds were tested as several samples or in several runs, with calls that do not always agree. Calls of active or inactive are those of the source. The calls were made as follows: active = hit-call score of the fitted dose curve at least 0.9, where 1 is the maximum; inconclusive = response in the unintended direction; inactive = score below 0.9.
# How the values were obtained:
# [1] = target: rat Neonicotinoid receptor (NNR), Chrna7 (gene 25302) (UniProt Q05941); test: NVS_LGIC_rNNR_BungSens: NovaScreen (NVS) Ligand-Gated Ion Channel Assay for rat Neonicotinoid receptor (NNR) (AID 2283315)
# rat Neonicotinoid receptor (NNR), Chrna7 (gene 25302), sequence (Q05941 whole entry, looked up): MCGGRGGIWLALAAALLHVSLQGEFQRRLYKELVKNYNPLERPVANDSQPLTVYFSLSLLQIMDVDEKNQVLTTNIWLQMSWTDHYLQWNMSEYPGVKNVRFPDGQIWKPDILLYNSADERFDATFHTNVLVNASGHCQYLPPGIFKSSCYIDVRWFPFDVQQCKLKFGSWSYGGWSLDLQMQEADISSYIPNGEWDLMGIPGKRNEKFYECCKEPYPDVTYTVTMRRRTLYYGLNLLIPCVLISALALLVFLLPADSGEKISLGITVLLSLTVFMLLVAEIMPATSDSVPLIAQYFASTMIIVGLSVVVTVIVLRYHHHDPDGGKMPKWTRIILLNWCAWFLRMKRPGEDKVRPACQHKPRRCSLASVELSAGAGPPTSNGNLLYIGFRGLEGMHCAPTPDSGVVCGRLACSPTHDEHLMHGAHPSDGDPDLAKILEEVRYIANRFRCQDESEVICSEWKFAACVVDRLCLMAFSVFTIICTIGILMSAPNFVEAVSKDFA
# Summary of the method: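 Rat cortical membrane preparation incubated 2.5 h with tritiated or iodinated radioligand and test chemical. Bound radioactivity was filtered and counted by scintillation, and displacement was analysed against DMSO.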
# [2] = target: Sodium channel protein type 1 subunit alpha (Rattus norvegicus) (UniProt P04774); test: NVS_IC_rNaCh_site2: NovaScreen (NVS) Ion Channel Assay for rat Sodium Channel, Site 2 (NaCh) (AID 2283322);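 also: hit means loss of radioligand binding signal relative to DMSO so AC50 marks displacement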
# Summary of the method: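 Initial duplicate single-point testing at 25 uM, followed by concentration-response runs for actives. Binding of radioligand to rat forebrain membranes quantified after 1 h via filter-based radiodetection.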
# [3] = target: Voltage-dependent N-type calcium channel subunit alpha-1B (Rattus norvegicus) (UniProt Q02294); test: NVS_IC_rCaChN: NovaScreen (NVS) Ion Channel Assay for rat Calcium Channel, Type N (CaChN) (AID 2283317)
# [4] = target: rat Opioid Receptor, Non-selective Binding, Oprm1 (gene 25601) (UniProt P33535); test: NVS_GPCR_rOpiate_NonSelective: NovaScreen (NVS) G Protein-Coupled Receptor Assay for rat Opioid Receptor, Non-selective Binding (AID 2283318)
# rat Opioid Receptor, Non-selective Binding, Oprm1 (gene 25601), sequence (P33535 whole entry, looked up): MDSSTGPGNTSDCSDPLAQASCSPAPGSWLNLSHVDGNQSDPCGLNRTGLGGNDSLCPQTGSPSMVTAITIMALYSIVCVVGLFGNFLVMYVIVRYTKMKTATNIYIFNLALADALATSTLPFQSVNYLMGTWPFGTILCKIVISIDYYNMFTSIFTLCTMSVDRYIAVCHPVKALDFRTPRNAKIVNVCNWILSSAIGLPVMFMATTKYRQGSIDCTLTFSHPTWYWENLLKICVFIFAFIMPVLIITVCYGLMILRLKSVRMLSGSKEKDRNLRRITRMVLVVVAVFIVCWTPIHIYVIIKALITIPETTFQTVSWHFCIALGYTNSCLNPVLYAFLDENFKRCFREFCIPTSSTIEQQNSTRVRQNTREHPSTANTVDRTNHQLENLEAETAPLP
# Summary of the method: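 Filter-based radioligand displacement using rat forebrain membrane preparations, measured 1.5 h post-dosing. Single-concentration duplicate screen at 25 uM, follow-up in concentration series; activity taken as signal loss relative to DMSO.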
# [5] = target: human Peripheral-type Benzodiazepine Receptor (PBR), TSPO (gene 706) (UniProt P30536); test: NVS_MP_hPBR: NovaScreen (NVS) Membrane Protein Assay for human Peripheral-type Benzodiazepine Receptor (PBR) (AID 2283331);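 also: hits reduce radioligand binding relative to DMSO baseline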
# human Peripheral-type Benzodiazepine Receptor (PBR), TSPO (gene 706), sequence (P30536 whole entry, looked up): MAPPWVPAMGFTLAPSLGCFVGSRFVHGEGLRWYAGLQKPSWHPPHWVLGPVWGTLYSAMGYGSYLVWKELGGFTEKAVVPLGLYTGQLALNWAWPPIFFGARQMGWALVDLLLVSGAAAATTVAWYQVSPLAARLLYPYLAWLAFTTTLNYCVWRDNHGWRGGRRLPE
# Summary of the method: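 Cell-free binding to human colonic membrane preparations measured by filter-based scintillation counting after 1 h. Compounds first run at 25 uM in duplicate, then concentration series for actives; signal loss against DMSO baseline.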
# [6] = target: rat Peripheral-type Benzodiazepine Receptor (PBR), Tspo (gene 24230) (UniProt P16257); test: NVS_MP_rPBR: NovaScreen (NVS) Membrane Protein Assay for rat Peripheral-type Benzodiazepine Receptor (PBR) (AID 2283335)
# rat Peripheral-type Benzodiazepine Receptor (PBR), Tspo (gene 24230), sequence (P16257 whole entry, looked up): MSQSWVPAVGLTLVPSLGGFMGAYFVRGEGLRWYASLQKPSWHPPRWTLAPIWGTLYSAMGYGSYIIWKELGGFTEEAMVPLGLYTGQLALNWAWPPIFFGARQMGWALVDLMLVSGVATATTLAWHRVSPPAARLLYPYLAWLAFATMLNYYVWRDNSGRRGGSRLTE
# Summary of the method: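 Competitive displacement of specific radioligand from rat kidney membrane PBR, read by filtration and scintillation after 1 h. Compounds first tested at 25 uM in duplicate, then in concentration series; signal loss relative to DMSO.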
# [7] = NVS_IC_rCaDHPRCh_L: NovaScreen (NVS) Ion Channel Assay for rat Calcium Channel, Type L, Dihydropyridine Site (CaDHPRCh_L) (AID 2283320)
# Summary of the method: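 Rat cortex membrane preparation; dihydropyridine-site radioligand displacement read 1 h post-dose by filtration and scintillation. Primary single-point screen 25 uM in duplicate, then concentration series to 50 uM maximum; DMSO as negative control.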
# [8] = target: Voltage-gated inwardly rectifying potassium channel KCNH2 (Homo sapiens) (UniProt Q12809); test: NVS_IC_hKhERGCh: NovaScreen (NVS) Ion Channel Assay for human Potassium Channel ERG (KhERGCh) (AID 2283333)
# Voltage-gated inwardly rectifying potassium channel KCNH2 (Homo sapiens), sequence (Q12809 whole entry, looked up): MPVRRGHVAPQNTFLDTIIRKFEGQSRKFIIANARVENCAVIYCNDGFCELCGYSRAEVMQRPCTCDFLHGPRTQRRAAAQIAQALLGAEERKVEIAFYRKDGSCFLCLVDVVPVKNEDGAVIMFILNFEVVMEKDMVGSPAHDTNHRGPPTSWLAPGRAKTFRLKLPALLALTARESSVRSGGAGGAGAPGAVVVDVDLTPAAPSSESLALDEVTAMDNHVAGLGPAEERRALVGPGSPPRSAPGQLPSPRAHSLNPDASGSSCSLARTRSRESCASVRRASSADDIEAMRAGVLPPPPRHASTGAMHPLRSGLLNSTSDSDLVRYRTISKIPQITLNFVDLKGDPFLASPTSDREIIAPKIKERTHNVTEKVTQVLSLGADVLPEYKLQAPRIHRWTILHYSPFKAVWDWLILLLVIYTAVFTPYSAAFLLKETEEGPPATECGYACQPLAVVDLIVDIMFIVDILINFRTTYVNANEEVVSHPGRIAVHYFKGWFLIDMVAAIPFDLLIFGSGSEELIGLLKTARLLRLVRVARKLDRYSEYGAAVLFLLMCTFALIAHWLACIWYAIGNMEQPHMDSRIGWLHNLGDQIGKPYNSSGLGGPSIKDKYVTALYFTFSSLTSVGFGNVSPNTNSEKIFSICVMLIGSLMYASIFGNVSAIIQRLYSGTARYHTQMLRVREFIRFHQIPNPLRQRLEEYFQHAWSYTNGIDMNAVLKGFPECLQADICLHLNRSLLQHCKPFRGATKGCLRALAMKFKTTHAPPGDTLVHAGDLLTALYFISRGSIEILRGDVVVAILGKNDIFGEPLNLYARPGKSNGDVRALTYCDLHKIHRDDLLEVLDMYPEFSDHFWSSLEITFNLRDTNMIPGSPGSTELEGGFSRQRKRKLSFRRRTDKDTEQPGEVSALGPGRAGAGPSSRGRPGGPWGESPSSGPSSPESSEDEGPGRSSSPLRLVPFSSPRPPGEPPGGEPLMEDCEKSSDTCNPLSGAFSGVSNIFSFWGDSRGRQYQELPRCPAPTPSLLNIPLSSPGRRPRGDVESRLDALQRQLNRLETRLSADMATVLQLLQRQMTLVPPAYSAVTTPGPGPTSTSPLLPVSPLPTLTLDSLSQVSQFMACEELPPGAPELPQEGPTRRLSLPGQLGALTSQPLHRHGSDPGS
# Summary of the method: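 Membranes from CHO cells expressing human ERG; displacement of radioligand measured by filtration and scintillation after 0.75 h. Single-concentration duplicate screen at 25 uM, then concentration-response for actives; DMSO baseline.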
# [9] = NVS_IC_rCaBTZCHL: NovaScreen (NVS) Ion Channel Assay for Calcium Channel, Type L, Benzothiazepine Site (CaBTZCHL) (AID 2283337)
# Summary of the method: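 Test chemicals were added to rat cortical membranes and incubated 1.5 h with a tritiated or iodinated radioligand for the benzothiazepine site. Bound ligand was separated by filtration and counted. Actives from the 25 uM duplicate screen were retested in concentration series.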
# [10] = target: bovine Gamma-Aminobutyric Acid Type A Receptor BDZ, alpha 1 site (GABARa1), GABRA1 (gene 780973) (UniProt P08219); test: NVS_LGIC_bGABARa1: NovaScreen (NVS) Ligand-Gated Ion Channel Assay for bovine Gamma-Aminobutyric Acid Type A Receptor BDZ, alpha 1 site (GABARa1) (AID 2283321)
# Summary of the method: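 Bovine cortex membrane preparation, benzodiazepine site on GABA-A alpha1; specific radioligand displacement read after 0.75 h by filtration and scintillation. Screen at 25 uM, then singleton titrations up to 50 uM; DMSO baseline.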
# [11] = target: rat Gamma-Aminobutyric Acid Type A Receptor BDZ, alpha 6 site (GABARa6), Gabra6 (gene 29708) (UniProt P30191); test: NVS_LGIC_rGABARa6: NovaScreen (NVS) Ligand-Gated Ion Channel Assay for rat Gamma-Aminobutyric Acid Type A Receptor BDZ, alpha 6 site (GABARa6) (AID 2283339)
# rat Gamma-Aminobutyric Acid Type A Receptor BDZ, alpha 6 site (GABARa6), Gabra6 (gene 29708), sequence (P30191 whole entry, looked up): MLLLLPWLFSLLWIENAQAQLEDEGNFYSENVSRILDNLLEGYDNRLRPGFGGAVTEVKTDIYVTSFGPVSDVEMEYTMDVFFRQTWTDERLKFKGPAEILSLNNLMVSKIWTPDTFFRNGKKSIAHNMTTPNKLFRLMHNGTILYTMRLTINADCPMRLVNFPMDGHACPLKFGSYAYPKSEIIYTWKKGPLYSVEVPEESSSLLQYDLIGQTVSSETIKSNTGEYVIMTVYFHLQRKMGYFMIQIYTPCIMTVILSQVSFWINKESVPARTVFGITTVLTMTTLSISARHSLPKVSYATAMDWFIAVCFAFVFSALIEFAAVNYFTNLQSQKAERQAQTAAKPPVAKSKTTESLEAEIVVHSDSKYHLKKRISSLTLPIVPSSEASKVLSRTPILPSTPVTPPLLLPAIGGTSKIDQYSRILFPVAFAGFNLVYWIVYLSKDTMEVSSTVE
# Summary of the method: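 Actives from a 25 uM duplicate screen were retested in concentration series (max 50 uM). Specific radioligand displacement from rat cerebellar membranes was counted by filter-based scintillation at 1 h; DMSO served as baseline.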
# [12] = target: human Constitutive Androstane Receptor (CAR), NR1I3 (gene 9970) (UniProt Q14994); test: NVS_NR_hCAR_Agonist: NovaScreen (NVS) Nuclear Receptor Binding Assay for human Constitutive Androstane Receptor Agonism (CAR) (AID 2283328)
# human Constitutive Androstane Receptor (CAR), NR1I3 (gene 9970), sequence (Q14994 whole entry, looked up): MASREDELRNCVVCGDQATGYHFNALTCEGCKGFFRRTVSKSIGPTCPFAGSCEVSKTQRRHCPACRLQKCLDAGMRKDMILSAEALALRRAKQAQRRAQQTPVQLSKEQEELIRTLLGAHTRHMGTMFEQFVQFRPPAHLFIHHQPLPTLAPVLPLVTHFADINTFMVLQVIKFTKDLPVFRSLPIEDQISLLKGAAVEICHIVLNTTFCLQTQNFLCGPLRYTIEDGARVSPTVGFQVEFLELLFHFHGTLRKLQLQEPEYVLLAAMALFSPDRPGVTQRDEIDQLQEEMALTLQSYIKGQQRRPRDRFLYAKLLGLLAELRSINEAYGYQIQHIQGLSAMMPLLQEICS
# Summary of the method: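 Actives from a 25 uM duplicate screen were retested in singleton concentration series to 50 uM max. Biochemical TR-FRET assay on extracted CAR protein measured 1 h post-dose, with signal increase over DMSO control.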
# NCBI gene 24521 = test: NVS_IC_rKATPCh: NovaScreen (NVS) Ion Channel Assay for rat Potassium Channel, ATP-Sensitive (KATPCh) (AID 2283319)
# Summary of the method: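 Primary duplicate screen at 25 uM, then singleton concentration series to 50 uM maximum, in a rat cortex membrane radioligand displacement assay. Binding measured by filtration and scintillation 2 h post-dose; DMSO baseline.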
# [13] = target: rat Glutamate, AMPA Site (AMPA), Gria1 (gene 50592) (UniProt P19490); test: NVS_LGIC_rAMPA: NovaScreen (NVS) Ligand-Gated Ion Channel Assay for rat Glutamate, AMPA Site (AMPA) (AID 2283324)
# rat Glutamate, AMPA Site (AMPA), Gria1 (gene 50592), sequence (P19490 whole entry, looked up): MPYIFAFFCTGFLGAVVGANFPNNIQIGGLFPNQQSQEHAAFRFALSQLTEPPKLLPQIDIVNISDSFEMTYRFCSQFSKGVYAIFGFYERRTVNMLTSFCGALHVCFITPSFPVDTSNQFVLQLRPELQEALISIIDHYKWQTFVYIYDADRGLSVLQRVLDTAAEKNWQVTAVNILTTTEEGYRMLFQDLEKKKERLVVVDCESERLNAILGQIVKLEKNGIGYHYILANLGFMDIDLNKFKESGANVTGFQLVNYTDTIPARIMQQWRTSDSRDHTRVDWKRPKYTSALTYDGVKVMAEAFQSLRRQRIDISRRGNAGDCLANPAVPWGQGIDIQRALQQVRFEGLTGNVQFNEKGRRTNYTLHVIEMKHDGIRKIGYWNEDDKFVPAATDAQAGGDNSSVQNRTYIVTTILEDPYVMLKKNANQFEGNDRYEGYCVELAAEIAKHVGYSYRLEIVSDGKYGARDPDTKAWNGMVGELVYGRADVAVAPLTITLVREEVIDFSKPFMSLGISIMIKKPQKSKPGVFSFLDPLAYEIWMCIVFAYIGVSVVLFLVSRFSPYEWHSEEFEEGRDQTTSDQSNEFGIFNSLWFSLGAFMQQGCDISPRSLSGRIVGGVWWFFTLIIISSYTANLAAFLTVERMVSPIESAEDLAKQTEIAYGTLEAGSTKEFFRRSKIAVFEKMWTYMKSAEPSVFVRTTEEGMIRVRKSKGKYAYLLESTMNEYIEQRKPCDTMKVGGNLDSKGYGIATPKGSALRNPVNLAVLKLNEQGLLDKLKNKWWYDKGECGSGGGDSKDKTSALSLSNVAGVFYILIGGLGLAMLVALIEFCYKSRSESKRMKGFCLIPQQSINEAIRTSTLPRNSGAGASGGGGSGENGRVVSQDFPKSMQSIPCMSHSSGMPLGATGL
# Summary of the method: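 Screening at 25 uM in duplicate preceded concentration series reaching 50 uM for qualifying compounds. Radioligand displacement on rat forebrain membranes, 1 h, filter-based scintillation readout; reduced binding relative to DMSO.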
# [14] = target: bovine Gamma-Aminobutyric Acid Type A Receptor Agonist (GABAR Agonist), GABRA1 (gene 780973) (UniProt P08219); test: NVS_LGIC_bGABAR_Agonist: NovaScreen (NVS) Ligand-Gated Ion Channel Assay for bovine Gamma-Aminobutyric Acid Type A Receptor Agonist (GABAR Agonist) (AID 2283338)
# bovine Gamma-Aminobutyric Acid Type A Receptor Agonist (GABAR Agonist), GABRA1 (gene 780973), sequence (P08219 whole entry, looked up): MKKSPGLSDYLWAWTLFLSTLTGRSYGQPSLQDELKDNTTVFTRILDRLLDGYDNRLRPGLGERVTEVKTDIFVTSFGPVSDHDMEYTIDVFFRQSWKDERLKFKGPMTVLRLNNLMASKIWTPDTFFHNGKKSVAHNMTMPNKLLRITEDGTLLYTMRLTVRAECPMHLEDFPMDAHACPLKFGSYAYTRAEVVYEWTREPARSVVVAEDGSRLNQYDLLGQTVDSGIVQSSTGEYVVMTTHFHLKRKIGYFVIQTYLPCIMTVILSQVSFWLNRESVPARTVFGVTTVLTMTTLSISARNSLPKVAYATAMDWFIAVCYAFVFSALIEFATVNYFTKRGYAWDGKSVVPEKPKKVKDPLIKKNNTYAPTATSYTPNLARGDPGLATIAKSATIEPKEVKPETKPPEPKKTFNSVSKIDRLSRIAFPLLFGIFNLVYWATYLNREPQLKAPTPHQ
# Summary of the method: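 Radioligand binding to bovine cerebellar membranes in agonist format, read by filter-based scintillation counting after 1 h. Primary screen in duplicate at 25 uM, with actives followed in concentration series. Gain of signal versus DMSO.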
# [15] = target: rat Gamma-Aminobutyric Acid Type A Receptor, Non-Selective (GABAR-NonSelective), Gabra1 (gene 29705) (UniProt P62813); test: NVS_LGIC_rGABAR_NonSelective: NovaScreen (NVS) Ligand-Gated Ion Channel Assay for rat Gamma-Aminobutyric Acid Type A Receptor, Non-Selective (GABAR-NonSelective) (AID 2283326)
# Summary of the method: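 Compounds were first screened in duplicate at 25 uM, with actives run as singleton concentration series (max 50 uM). Binding of a radioligand to rat whole-brain GABA-A preparation was measured by filtration and scintillation counting after 1 h, DMSO baseline.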
# [16] = target: human Serotonin, 5-Hydroxytryptamine Receptor 3 (5HT3), HTR3A (gene 3359) (UniProt P46098); test: NVS_LGIC_h5HT3: NovaScreen (NVS) Ligand-Gated Ion Channel Assay for human Serotonin, 5-Hydroxytryptamine Receptor 3 (5HT3) (AID 2283325)
# Summary of the method: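 Initially tested at 25 uM in duplicate, then up to 50 uM in concentration-response for actives, compounds competed with a radioligand for HEK293-derived human 5-HT3 receptor. Bound counts were measured by filtration and scintillation at 1 h; loss of signal versus DMSO.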
# [17] = target: rat Vasopressin 1 Receptor (V1), Avpr1a (gene 25107) (UniProt P30560); test: NVS_GPCR_rV1: NovaScreen (NVS) G Protein-Coupled Receptor Assay for rat Vasopressin 1 Receptor (V1) (AID 2283316)
# rat Vasopressin 1 Receptor (V1), Avpr1a (gene 25107), sequence (P30560 whole entry, looked up): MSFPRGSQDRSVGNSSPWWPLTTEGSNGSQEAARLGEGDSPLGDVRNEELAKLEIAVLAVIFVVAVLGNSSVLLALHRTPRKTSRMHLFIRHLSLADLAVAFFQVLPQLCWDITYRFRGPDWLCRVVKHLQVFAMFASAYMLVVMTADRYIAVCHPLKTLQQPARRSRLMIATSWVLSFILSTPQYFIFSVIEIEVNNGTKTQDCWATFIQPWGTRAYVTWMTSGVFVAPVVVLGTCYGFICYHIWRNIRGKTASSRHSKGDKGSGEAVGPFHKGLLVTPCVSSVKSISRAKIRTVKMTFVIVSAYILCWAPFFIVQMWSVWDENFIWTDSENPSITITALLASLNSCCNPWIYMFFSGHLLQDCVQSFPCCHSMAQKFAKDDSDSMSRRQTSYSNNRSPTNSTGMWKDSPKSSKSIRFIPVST
# Summary of the method: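 Concentration-response up to 50 uM for chemicals passing a threshold such as 30% inhibition in an initial duplicate 25 uM screen. Displacement of radioligand from rat liver membranes measured after 1.5 h by filtration and scintillation.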
# [18] = target: rat Oxytocin Receptor (OXT), Oxtr (gene 25342) (UniProt P70536); test: NVS_GPCR_rOXT: NovaScreen (NVS) G Protein-Coupled Receptor Assay for rat Oxytocin Receptor (OXT) (AID 2283330)
# Summary of the method: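 Binding to rat uterine membrane receptor was followed by scintillation counting of filter-trapped radioligand after 1 h. A 25 uM duplicate single-point screen preceded concentration series with a top of 50 uM. Signal loss was analysed relative to DMSO.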
# [19] = target: human Androgen Receptor (AR), AR (gene 367) (UniProt P10275); test: NVS_NR_hAR: NovaScreen (NVS) Nuclear Receptor Binding Assay for human Androgen Receptor (AR) (AID 2283332)
# Summary of the method: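 Radioligand competitive binding, scintillation read-out, in cell-free extract from LnCAP, measured 20 h after dosing. Screened first in duplicate at 25 uM, then concentration series for actives; activity fitted against DMSO.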
smiles,measurement,setting,value
COc1cc2c(cc1OC)[C@@]13CCN4CC5=CCO[C@H]6CC(=O)N2[C@H]1[C@H]6[C@H]5C[C@H]43,AC50,[1],25 µM (active)
CCSC(C)CC1CC(=O)C(C(CC)=NOC/C=C/Cl)=C(O)C1 (stereo unspecified),outcome,[2],inactive
O=c1[nH]c(=O)[nH]c(=O)[nH]1,outcome,[3],inactive
same,outcome,[4],inactive
CC(C)CCCCCCOC(=O)c1ccccc1C(=O)OCCCCCCC(C)C,outcome,[5],inactive
CCNc1nc(NC(C)(C)C)nc(SC)n1,AC50,[2],12.1 µM (active)
same,outcome,[6],inactive
CCN1CCC2(CC1)COc1cc3c(cc12)N(C(=O)c1ccc(-c2ccc(-c4nnc(C)o4)cc2C)cc1)CC3,AC50,[1],21.2 µM (active)
same,outcome,[4],inactive
same,AC50,[7],4.93 µM (active)
same,AC50,[2],3.44 µM (active)
same,AC50,[5],2.37 µM (active)
same,outcome,[8],inactive
same,AC50,[6],6.5 µM (active)
same,AC50,[9],4.16 µM (active)
O=C1C(Cl)=C(Cl)C(=O)c2ccccc21,AC50,[5],7.47 µM (active)
NC(=S)Nc1ccccc1,AC50,[2],0.569 µM (active)
Cn1sc(Cl)cc1=O,outcome,[10],inactive
same,outcome,[6],inactive
same,outcome,[9],inactive
same,outcome,[11],inactive
Oc1cccc2cccnc12,outcome,[7],inactive
O=C1C2(Cl)C3(Cl)C4(Cl)C(Cl)(Cl)C5(Cl)C3(Cl)C1(Cl)C5(Cl)C24Cl (stereo unspecified),outcome,[12],inactive
same,outcome,[6],inactive
C[C@@H]1C[C@@H]([C@H](O)CC2CC(=O)NC(=O)C2)C(=O)[C@@H](C)C1,outcome,[1],inactive
same,AC50,[6],33.3 µM (active)
same,outcome,[6],inactive
C=C(C)C(=O)[O][Sn]([CH2]CCC)([CH2]CCC)[CH2]CCC,AC50,[4],4.13 µM (active)
same,outcome,NCBI gene 24521,inactive
same,AC50,[7],12.3 µM (active)
same,AC50,[2],25 µM (active)
same,AC50,[13],25 µM (active)
same,outcome,[8],inactive
same,AC50,[9],12.8 µM (active)
same,outcome,[14],inactive
CCOP(=S)(OCC)Oc1nc(Cl)c(Cl)cc1Cl,AC50,[15],9.12 µM (active)
same,outcome,[12],inactive
O=C(O)C(F)(F)C(F)(F)C(F)(F)C(F)(F)C(F)(F)C(F)(F)C(F)(F)C(F)(F)C(F)(F)C(F)(F)F,outcome,[16],inactive
CCCCCCCCC(=O)NCc1ccc(O)c(OC)c1,AC50,[2],1.55 µM (active)
same,AC50,[5],4.12 µM (active)
same,AC50,[6],6.25 µM (active)
O=C(O)C(F)(F)C(F)(F)C(F)(F)C(F)(F)C(F)(F)C(F)(F)F,AC50,[17],39.2 µM (active)
CC(=O)[O][Hg][c]1ccccc1,AC50,[4],31.9 µM (active)
same,AC50,[7],40.5 µM (active)
same,AC50,[13],9.18 µM (active)
same,AC50,[18],15.7 µM (active)
same,AC50,[19],16.9 µM (active)
CC(C)(C)CC(C)(C)c1ccc(O)cc1,outcome,[2],inactive
same,outcome,[6],inactive
c1cc[c]([Hg][c]2ccccc2)cc1,AC50,[5],0.372 µM (active)
O=C(Cl)c1ccc(Cl)cc1,outcome,[2],inactive
Oc1ccc(-c2ccccc2)cc1,AC50,[5],43.8 µM (active) and 13.8 µM (active)
N#CCc1ccc(Cl)cc1,outcome,[2],inactive
CCC(=O)C(CC(C)N(C)C)(c1ccccc1)c1ccccc1 (stereo unspecified),AC50,[2],1.97 µM (active)
same,AC50,[9],1.16 µM (active)
O=C(O)C(Cl)(Cl)Cl,AC50,[17],1.6 µM (active)
same,outcome,[8],inactive
COP(=S)(OC)Oc1ccc(Sc2ccc(OP(=S)(OC)OC)cc2)cc1,AC50,[9],25 µM (active)
O=Cc1cccc(Oc2ccccc2)c1,outcome,[9],inactive
CN(C)N=O,outcome,[11],inactive
CCC(=O)c1ccccc1,outcome,[11],inactive
